# Reference: PubChem BioAssay (NCATS)
# Records with an inconclusive call do not appear. Active and inactive are the calls of the source. Calls follow the shape of the dose curve; as a rule, active = well fitted inhibition curve with a large enough effect; inconclusive = small, poorly fitted or top-dose-only effect; inactive = flat fitted curve, though single readings scatter.
# System: NIH3T3
# Test: qHTS assay to identify novel small-molecules to repurpose for Merkel cell carcinoma treatment (AID 1296009); also: nearly all actives have a fitted effect of over 60% in size
# Settings: MCC and control cell lines, CellTiter-Glo viability, 72 h; at 44.8 µM (top of the series) unless noted
# In short: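 Viability readout: ATP luminescence (CellTiter-Glo) after 72 hr drug exposure at 37 degree celsius. Dose-response format was 8 points for NPC and 11 points for MIPE; data normalized to in-plate controls.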
row,Structure (SMILES),outcome
1,COCCc1ccccn1,inactive
2,OC1(c2ccccc2)CCNCC1,inactive
3,O=C1NC(c2ccccc2)(c2ccccc2)C(=O)N1COP(=O)(O)O,inactive
4,COC(=O)c1cc(Cl)ccc1OC,inactive
5,COC(=O)CCCCC(CCSS/C(CCO)=C(\C)N(C=O)Cc1cnc(C)nc1N)SC(C)=O (centres undefined),inactive
6,COc1ccc2nc(SCc3ncc(C)c(OC)c3C)[nH]c2c1,inactive
7,Cc1ccc(C(C)OC(=O)C2(C)CCC(C(=O)O)C2(C)C)cc1 (centres undefined),inactive
8,CN(C)CCN1CCN(c2cccc(Cl)c2)C1=O,inactive
9,CCOC(=O)C(=O)CCCCCCl,inactive
10,CCOC(=O)Oc1ccc(CCNC(=O)[C@H](CCSC)NC(C)=O)cc1OC(=O)OCC,inactive
11,COC(=O)c1cc(Cl)c(NC(C)=O)cc1OC,inactive
12,CCN1CCN(c2cc(-c3ccc(F)cc3)c3c(n2)CCCCCC3)CC1,inactive [at 17.4 µM]
13,CCCc1ncc(C(=O)O)s1,inactive
14,Cc1coc2ccccc2c1=O,inactive
15,O=C1CC2(CCCC2)CC(=O)N1,inactive
16,COC(=O)/C=C\C(=O)OC,inactive
17,C#CC(C)(CC)OC(=O)c1ccccc1C(=O)O (centres undefined),inactive
18,O=C(O)Cn1c(=O)n(Cc2ccc(Br)cc2F)c(=O)c2ccc(Cl)cc21,inactive
19,CN1CCN(N)CC1,inactive
20,CC(CC(C#N)(c1ccccc1)C(C)C)N(C)C (centres undefined),inactive
21,CCOC(=O)CN1CCCC1=O,inactive
22,CC(C)(C)NCC(O)COc1ccccc1OCC1CCCO1 (centres undefined),inactive
23,CCN(CC)CC(=O)Oc1ccc(NC(C)=O)cc1,inactive
24,COC(=O)/C=C(/C)N,inactive
